Results: PubChem BioAssay (EPA / NIEHS)
Inconclusive results are not listed. Activity calls are given as the source filed them. The calls were made as follows, unless noted: active = hit-call score of the fitted dose curve at least 0.9, where 1 is the maximum; inconclusive = response in the unintended direction; inactive = score below 0.9.

Tests used:
[1] = biological target: human Peripheral-type Benzodiazepine Receptor (PBR), TSPO (gene 706) (UniProt P30536); assay: NVS_MP_hPBR: NovaScreen (NVS) Membrane Protein Assay for human Peripheral-type Benzodiazepine Receptor (PBR) (AID 2283331);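 also: hits reduce radioligand binding relative to DMSO baseline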
Chain of human Peripheral-type Benzodiazepine Receptor (PBR), TSPO (gene 706) (P30536 whole entry, looked up): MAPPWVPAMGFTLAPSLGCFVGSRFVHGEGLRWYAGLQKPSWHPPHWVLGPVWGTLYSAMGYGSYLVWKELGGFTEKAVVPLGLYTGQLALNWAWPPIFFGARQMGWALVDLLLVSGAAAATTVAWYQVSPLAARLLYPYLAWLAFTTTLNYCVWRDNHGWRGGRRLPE
Outline: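 Using human colon-derived membranes, this one-endpoint binding test reads radioligand loss by scintillation after 1 h. Screening started at 25 uM in duplicate, with positive and negative controls on every plate, and actives moved to dose series.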

[2] = biological target: rat Peripheral-type Benzodiazepine Receptor (PBR), Tspo (gene 24230) (UniProt P16257); assay: NVS_MP_rPBR: NovaScreen (NVS) Membrane Protein Assay for rat Peripheral-type Benzodiazepine Receptor (PBR) (AID 2283335)
Chain of rat Peripheral-type Benzodiazepine Receptor (PBR), Tspo (gene 24230) (P16257 whole entry, looked up): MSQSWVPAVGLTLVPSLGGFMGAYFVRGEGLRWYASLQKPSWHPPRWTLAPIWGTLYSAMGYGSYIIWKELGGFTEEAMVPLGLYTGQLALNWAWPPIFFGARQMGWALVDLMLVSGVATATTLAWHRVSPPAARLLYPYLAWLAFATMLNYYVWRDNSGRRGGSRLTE
Outline: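 Competitive displacement of specific radioligand from rat kidney membrane PBR, read by filtration and scintillation after 1 h. Compounds first tested at 25 uM in duplicate, then in concentration series; signal loss relative to DMSO.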

[3] = biological target: bovine Estrogen Receptor (ER), ESR1 (gene 407238) (UniProt P49884); assay: NVS_NR_bER: NovaScreen (NVS) Nuclear Receptor Binding Assay for bovine Estrogen Receptor (ER) (AID 2283345);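 also: actives lower the bound radioligand count which means they displace the ER ligand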
Chain of bovine Estrogen Receptor (ER), ESR1 (gene 407238) (P49884 whole entry, looked up): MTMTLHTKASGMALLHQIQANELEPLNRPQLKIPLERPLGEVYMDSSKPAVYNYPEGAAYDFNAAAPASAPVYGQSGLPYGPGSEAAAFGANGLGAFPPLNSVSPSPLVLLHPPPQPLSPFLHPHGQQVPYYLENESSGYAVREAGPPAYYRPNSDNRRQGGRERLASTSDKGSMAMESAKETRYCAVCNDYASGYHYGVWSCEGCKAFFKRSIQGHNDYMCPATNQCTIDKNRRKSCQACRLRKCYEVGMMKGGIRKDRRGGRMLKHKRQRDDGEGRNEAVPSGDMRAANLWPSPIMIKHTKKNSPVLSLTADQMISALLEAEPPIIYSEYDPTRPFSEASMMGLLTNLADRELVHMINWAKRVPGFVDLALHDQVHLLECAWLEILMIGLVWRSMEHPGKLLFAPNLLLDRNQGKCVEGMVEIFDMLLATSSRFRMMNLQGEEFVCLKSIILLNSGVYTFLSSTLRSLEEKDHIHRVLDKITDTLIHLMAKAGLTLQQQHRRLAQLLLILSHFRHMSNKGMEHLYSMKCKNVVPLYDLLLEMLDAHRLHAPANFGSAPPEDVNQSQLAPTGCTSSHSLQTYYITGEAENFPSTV
Outline: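 Scintillation counting of displaced radioligand gave the readout; bovine uterine membrane extract supplied the receptor. Measured 18 h post-dose, normalized to DMSO baseline. Single 25 uM duplicate screen preceded concentration-response follow-up.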

[4] = biological target: Estrogen receptor (Homo sapiens) (UniProt P03372); assay: OT_ER_ERaERa_1440: Odyssey Thera (OT) 24-hour HEK293T Protein-Complementation Assay for Estrogen Receptor-alpha/-alpha Homodimer (AID 2283349);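 also: hits raise fluorescence above DMSO for agonists and antagonists alike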
Outline: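 Stably transfected HEK293T; ERα LBD homodimer PCA. 24 h dosing, fluorescence intensity read, gain-of-signal vs DMSO.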

[5] = biological target: Estrogen receptor (Homo sapiens) + Estrogen receptor beta (Homo sapiens) (UniProt P03372+Q92731); assay: OT_ER_ERaERb_0480: Odyssey Thera (OT) 8-hour HEK293T Protein-Complementation Assay for Estrogen Receptor-alpha/-beta Heterodimer (AID 2283352)
Chain of Estrogen receptor (Homo sapiens) + Estrogen receptor beta (Homo sapiens) (P03372 whole entry, looked up, the tested form may be a part): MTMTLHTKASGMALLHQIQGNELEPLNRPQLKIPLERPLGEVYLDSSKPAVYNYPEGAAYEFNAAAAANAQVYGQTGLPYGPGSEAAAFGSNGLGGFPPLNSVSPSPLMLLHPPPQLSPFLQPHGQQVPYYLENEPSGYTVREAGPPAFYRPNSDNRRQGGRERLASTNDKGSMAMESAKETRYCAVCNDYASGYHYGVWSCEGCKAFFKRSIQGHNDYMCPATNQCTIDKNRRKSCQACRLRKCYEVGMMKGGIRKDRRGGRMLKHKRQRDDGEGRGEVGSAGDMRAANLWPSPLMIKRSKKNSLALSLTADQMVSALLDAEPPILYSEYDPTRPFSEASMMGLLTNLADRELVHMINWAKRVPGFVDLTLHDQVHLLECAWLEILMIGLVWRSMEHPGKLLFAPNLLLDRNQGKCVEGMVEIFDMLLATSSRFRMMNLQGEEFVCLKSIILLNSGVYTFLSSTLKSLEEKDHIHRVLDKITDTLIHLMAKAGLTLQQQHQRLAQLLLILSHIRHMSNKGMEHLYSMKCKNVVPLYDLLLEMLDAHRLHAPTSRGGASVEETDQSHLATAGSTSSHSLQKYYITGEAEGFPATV
Chain of Estrogen receptor (Homo sapiens) + Estrogen receptor beta (Homo sapiens) (Q92731 whole entry, looked up, the tested form may be a part): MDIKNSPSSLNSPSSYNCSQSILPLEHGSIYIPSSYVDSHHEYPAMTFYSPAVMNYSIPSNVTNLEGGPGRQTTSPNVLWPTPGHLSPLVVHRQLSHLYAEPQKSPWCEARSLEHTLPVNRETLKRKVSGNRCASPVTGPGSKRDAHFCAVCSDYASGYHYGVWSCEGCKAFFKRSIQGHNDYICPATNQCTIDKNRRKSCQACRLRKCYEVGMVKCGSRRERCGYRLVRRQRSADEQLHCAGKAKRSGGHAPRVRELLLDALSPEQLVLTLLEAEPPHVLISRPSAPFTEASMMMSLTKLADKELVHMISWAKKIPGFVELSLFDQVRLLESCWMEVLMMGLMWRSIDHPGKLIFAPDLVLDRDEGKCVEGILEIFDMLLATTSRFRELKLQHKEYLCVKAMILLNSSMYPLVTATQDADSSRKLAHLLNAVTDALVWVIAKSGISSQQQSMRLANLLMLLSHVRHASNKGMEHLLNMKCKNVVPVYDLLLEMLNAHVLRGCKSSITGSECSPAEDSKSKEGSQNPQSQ
Outline: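 HEK293T protein-fragment complementation assay of ER-alpha/ER-beta LBD heterodimerisation, read 8 h after dosing. Mean nuclear/cytoplasmic fluorescence intensity measured by laser scanning cytometry; gain of signal fitted relative to DMSO.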

[6] = biological target: Voltage-gated inwardly rectifying potassium channel KCNH2 (Homo sapiens) (UniProt Q12809); assay: NVS_IC_hKhERGCh: NovaScreen (NVS) Ion Channel Assay for human Potassium Channel ERG (KhERGCh) (AID 2283333)
Chain of Voltage-gated inwardly rectifying potassium channel KCNH2 (Homo sapiens) (Q12809 whole entry, looked up): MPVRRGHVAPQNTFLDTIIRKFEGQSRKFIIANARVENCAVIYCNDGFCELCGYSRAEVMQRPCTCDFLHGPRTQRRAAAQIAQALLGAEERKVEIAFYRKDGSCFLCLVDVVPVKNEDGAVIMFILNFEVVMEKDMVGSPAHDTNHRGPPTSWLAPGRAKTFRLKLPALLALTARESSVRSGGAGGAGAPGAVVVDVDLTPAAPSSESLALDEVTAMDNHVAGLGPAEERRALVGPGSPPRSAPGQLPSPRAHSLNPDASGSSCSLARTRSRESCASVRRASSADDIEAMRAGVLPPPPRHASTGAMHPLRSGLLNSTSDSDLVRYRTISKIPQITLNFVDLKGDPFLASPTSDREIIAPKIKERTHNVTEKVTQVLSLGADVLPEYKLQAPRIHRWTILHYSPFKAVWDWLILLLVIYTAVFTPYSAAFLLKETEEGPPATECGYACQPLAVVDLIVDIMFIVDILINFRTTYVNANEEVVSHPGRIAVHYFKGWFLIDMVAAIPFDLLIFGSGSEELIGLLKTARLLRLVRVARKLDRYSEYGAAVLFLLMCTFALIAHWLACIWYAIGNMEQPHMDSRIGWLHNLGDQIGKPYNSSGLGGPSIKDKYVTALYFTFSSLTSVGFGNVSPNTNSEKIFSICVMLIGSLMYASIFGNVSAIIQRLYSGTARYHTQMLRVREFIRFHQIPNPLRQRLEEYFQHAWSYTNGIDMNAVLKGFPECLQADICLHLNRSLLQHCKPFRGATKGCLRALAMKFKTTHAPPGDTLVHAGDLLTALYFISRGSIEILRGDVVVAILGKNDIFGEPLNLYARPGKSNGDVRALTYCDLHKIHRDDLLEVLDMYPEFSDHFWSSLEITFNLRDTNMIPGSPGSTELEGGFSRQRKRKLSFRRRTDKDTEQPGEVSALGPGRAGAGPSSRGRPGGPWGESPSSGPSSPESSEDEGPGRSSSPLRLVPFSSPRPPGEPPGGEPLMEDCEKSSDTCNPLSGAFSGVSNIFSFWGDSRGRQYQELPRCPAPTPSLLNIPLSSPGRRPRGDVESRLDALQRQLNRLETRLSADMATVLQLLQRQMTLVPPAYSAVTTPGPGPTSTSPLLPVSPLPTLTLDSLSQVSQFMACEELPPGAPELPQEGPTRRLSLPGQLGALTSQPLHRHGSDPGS
Outline: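 Membranes from CHO cells expressing human ERG; displacement of radioligand measured by filtration and scintillation after 0.75 h. Single-concentration duplicate screen at 25 uM, then concentration-response for actives; DMSO baseline.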

[7] = NVS_IC_rCaBTZCHL: NovaScreen (NVS) Ion Channel Assay for Calcium Channel, Type L, Benzothiazepine Site (CaBTZCHL) (AID 2283337)
Outline: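 Test chemicals were added to rat cortical membranes and incubated 1.5 h with a tritiated or iodinated radioligand for the benzothiazepine site. Bound ligand was separated by filtration and counted. Actives from the 25 uM duplicate screen were retested in concentration series.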

[8] = test system: guinea pig Histamine Receptor (H2), gene 100729734; assay: NVS_GPCR_gH2: NovaScreen (NVS) G Protein-Coupled Receptor Assay for guinea pig Histamine Receptor (H2) (AID 2283342)
Outline: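 Guinea pig striatal membrane preparation with specific radioligand; bound counts measured by filtration and scintillation 1 h post-dosing, DMSO as baseline. Chemicals passing a 25 uM duplicate screen were titrated to a 50 uM maximum.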

[9] = biological target: chimpanzee Androgen Receptor (AR), AR (gene 747460) (UniProt O97775); assay: NVS_NR_cAR: NovaScreen (NVS) Nuclear Receptor Binding Assay for chimpanzee Androgen Receptor (AR) (AID 2283346);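 also: radioligand displacement from AR measured by scintillation counting in a cell-free assay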
Chain of chimpanzee Androgen Receptor (AR), AR (gene 747460) (O97775 whole entry, looked up): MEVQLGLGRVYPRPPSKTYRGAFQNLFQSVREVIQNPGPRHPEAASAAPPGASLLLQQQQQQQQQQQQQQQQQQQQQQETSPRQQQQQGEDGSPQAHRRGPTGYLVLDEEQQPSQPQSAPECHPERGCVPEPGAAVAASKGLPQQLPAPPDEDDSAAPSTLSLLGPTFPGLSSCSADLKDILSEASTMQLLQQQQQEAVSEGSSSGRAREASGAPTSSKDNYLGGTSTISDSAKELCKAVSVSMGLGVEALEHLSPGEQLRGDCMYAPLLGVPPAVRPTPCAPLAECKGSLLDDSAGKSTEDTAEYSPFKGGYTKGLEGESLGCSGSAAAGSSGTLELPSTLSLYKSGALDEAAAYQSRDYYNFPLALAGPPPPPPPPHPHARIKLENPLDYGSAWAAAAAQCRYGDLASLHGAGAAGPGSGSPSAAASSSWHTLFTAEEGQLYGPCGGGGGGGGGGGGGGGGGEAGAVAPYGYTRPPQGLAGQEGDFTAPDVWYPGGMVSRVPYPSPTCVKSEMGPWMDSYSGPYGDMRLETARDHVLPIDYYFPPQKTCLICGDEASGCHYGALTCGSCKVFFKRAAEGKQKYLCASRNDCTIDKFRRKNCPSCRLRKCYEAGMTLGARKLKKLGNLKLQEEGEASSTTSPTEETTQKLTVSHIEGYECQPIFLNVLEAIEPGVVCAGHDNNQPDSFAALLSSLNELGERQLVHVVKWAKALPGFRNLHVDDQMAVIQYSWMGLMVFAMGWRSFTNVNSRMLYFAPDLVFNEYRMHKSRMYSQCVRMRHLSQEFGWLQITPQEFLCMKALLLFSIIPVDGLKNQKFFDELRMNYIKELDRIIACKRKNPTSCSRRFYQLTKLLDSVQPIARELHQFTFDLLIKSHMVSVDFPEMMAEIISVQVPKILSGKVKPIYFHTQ
Outline: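 Cell-free radioligand displacement using receptor protein extracted from Sf9/Sf21 cells; bound radioligand measured by scintillation counting 72 hours after chemical dosing. Loss of signal versus DMSO baseline indicates binding; primary screen single-concentration in duplicate at 25 uM, actives followed in concentration series.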

[10] = biological target: Androgen Receptor/SRC-1 Co-activator, AR (gene 367) (UniProt P10275); assay: OT_AR_ARSRC1_0960: Odyssey Thera (OT) 16-hour HEK293T Protein-Complementation Assay for Androgen Receptor/SRC-1 Co-activator (AID 2283353);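 also: actives raise the signal above DMSO so potency reflects increased AR and SRC-1 complex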
Chain of Androgen Receptor/SRC-1 Co-activator, AR (gene 367) (P10275 whole entry, looked up, the tested form may be a part): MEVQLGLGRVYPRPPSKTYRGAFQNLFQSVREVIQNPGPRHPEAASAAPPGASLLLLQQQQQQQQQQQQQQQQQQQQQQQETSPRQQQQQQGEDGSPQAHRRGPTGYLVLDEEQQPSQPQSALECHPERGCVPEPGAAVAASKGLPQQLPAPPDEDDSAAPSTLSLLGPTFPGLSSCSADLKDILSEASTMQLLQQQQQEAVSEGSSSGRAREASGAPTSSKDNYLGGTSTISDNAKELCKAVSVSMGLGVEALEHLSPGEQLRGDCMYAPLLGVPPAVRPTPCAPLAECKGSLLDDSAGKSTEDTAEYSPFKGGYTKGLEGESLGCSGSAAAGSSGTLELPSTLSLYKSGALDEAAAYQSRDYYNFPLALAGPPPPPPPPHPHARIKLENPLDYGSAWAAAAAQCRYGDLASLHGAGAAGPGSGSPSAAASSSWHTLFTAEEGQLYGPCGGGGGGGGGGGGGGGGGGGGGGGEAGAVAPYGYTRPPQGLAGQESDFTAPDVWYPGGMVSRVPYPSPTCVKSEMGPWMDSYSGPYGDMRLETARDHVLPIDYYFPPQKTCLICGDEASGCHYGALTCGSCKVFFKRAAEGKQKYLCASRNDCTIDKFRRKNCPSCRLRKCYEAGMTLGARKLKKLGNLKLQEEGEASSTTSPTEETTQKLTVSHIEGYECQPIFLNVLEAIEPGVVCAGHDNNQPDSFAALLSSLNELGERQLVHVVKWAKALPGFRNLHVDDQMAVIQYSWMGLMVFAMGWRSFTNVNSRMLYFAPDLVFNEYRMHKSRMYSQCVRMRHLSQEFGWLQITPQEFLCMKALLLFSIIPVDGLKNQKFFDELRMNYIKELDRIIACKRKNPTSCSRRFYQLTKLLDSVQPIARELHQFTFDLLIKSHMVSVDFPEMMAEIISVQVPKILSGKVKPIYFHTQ
Outline: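 Stable HEK293T line carries AR and SRC-1 each linked to a Venus fragment; chemicals are applied for 16 h, cells imaged at two wavelengths, and the 488 nm nucleus/cytoplasm ratio is taken as the signal, rising relative to DMSO.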

[11] = test system: NCBI gene 100848466; assay: NVS_NR_bPR: NovaScreen (NVS) Nuclear Receptor Binding Assay for bovine Progextron Receptor (PR) (AID 2283343);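 as to AC50: actives lower bound radioligand signal below DMSO meaning displacement of the label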
Outline: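 Steps: bovine uterine membranes were dosed with chemical alongside radioligand, incubated 18 hours, then radiodetected by scintillation counting. Initial testing used 25 uM in duplicate; confirmed actives were rerun as concentration series.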

[12] = biological target: Glutamate receptor ionotropic, kainate 1 (Rattus norvegicus) (UniProt P22756); assay: NVS_IC_rKAR: NovaScreen (NVS) Ion Channel Assay for rat Kainic Acid Receptors (KAR) (AID 2283334; active = hit-call score of the fitted dose curve at least 0.9, where 1 is the maximum; inactive = score below 0.9)
Outline: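 Rat forebrain membrane preparation incubated 1 h with radioligand and test chemical; bound signal read by filtration and scintillation. Single-concentration screen at 25 uM, then concentration series to 50 uM maximum.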

[13] = biological target: Estrogen receptor (Homo sapiens) (UniProt P03372); assay: OT_ER_ERaERa_0480: Odyssey Thera (OT) 8-hour HEK293T Protein-Complementation Assay for Estrogen Receptor-alpha/-alpha Homodimer (AID 2283351);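 also: rise in fluorescence from reassembled reporter fragments on ERα LBD homodimer in nucleus or whole cell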
Outline: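 Cells were treated for 8 hours, then imaged on a laser scanning plate cytometer. Complementation of reporter fragments fused to the human ERα ligand-binding domain (residues 310-547) in HEK293T gave fluorescence, and gain of signal over vehicle was fitted.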

[14] = biological target: Estrogen receptor (Homo sapiens) (UniProt P03372); assay: NVS_NR_hER: NovaScreen (NVS) Nuclear Receptor Binding Assay for human Estrogen Receptor (ER) (AID 2283348)
Outline: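 Radiodetection of ligand displacement in a lysate-based, cell-free format using MCF7 extracts, read at 18 hours. Duplicate 25 uM primary testing, then concentration series for actives.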

[15] = biological target: Bile acid receptor (Homo sapiens) (UniProt Q96RI1); assay: NVS_NR_hFXR_Antagonist: NovaScreen (NVS) Nuclear Receptor Binding Assay for human Farnesoid X Receptor Antagonism (FXR) (AID 2283350)
Outline: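 Antagonist-format time-resolved FRET binding assay with extracted human receptor protein, read 1 hour after compound addition. Compounds first screened at 25 uM in duplicate, then actives tested in concentration series, with loss of signal relative to DMSO.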

[16] = biological target: human Androgen Receptor (AR), AR (gene 367) (UniProt P10275); assay: NVS_NR_hAR: NovaScreen (NVS) Nuclear Receptor Binding Assay for human Androgen Receptor (AR) (AID 2283332)
Outline: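 Actives from a duplicate 25 uM single-point screen went on to concentration series. Read-out after 20 h was scintillation counting of displaced radioligand in LnCAP extract, with DMSO as baseline.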

[17] = biological target: rat Gamma-Aminobutyric Acid Type A Receptor BDZ, alpha 6 site (GABARa6), Gabra6 (gene 29708) (UniProt P30191); assay: NVS_LGIC_rGABARa6: NovaScreen (NVS) Ligand-Gated Ion Channel Assay for rat Gamma-Aminobutyric Acid Type A Receptor BDZ, alpha 6 site (GABARa6) (AID 2283339)
Outline: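 Actives from a 25 uM duplicate screen were retested in concentration series (max 50 uM). Specific radioligand displacement from rat cerebellar membranes was counted by filter-based scintillation at 1 h; DMSO served as baseline.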

[18] = biological target: rat Glutamate, MK-801 Agonist Site (GluNMDA_MK801), Grin1 (gene 24408) (UniProt P35439); assay: NVS_LGIC_rGluNMDA_MK801_Agonist: NovaScreen (NVS) Ligand-Gated Ion Channel Assay for rat Glutamate, MK-801 Agonist Site (GluNMDA_MK801) (AID 2283340)
Outline: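 Rat forebrain membrane preparation; MK-801-site radioligand binding read by filtration and scintillation after 1.5 h. Single-point 25 uM duplicate screen, followed by singleton concentration series to 50 uM max; DMSO baseline.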

Measured: AC50

CC(C)Oc1cccc(NC(=O)c2ccccc2C(F)(F)F)c1
active: [1] 0.824 µM | [2] 0.28 µM
inactive: [3] | [4] | [5]

COCC(C)N(C(=O)CCl)c1c(C)csc1C (stereo not given)
active: [1] 9.66 µM | [2] 2.95 µM
inactive: [4] | [5]

CCCN(CC)CC1COC2(CCC(C(C)(C)C)CC2)O1 (stereo not given)
inactive: [4]
active: [6] 5.15 µM | [7] 9.84 µM | [8] 9.65 µM

COC(=O)N(C(=O)N1CO[C@@]2(C(=O)OC)Cc3cc(Cl)ccc3C2=N1)c1ccc(OC(F)(F)F)cc1
active: [1] 0.292 µM
inactive: [2] | [9] | [4] | [5] | [10]

N#Cc1c(Cl)cccc1Cl
inactive: [2] | [11] | [3] | [4] | [5]

CO/N=C(/C1=NOCCO1)c1ccccc1Oc1ncnc(Oc2ccccc2Cl)c1F
inactive: [12] | [4] | [13]

CC(C)=CC1C(C(=O)OCc2coc(Cc3ccccc3)c2)C1(C)C (stereo not given)
active: [11] 25 µM
inactive: [1] | [2] | [3] | [14] | [4]

CCOP(=O)(OCC)Oc1nc(Cl)c(Cl)cc1Cl
active: [1] 4.32 µM | [2] 1.6 µM | [10] 33.2 µM
inactive: [4] | [13] | [5]

CCCCC(C#N)(Cn1cncn1)c1ccc(Cl)cc1 (stereo not given)
inactive: [1] | [6] | [7] | [11] | [3] | [14] | [4] | [13]
active: [2] 12.5 µM | [8] 29.7 µM

CC1(C)C(C=C(Cl)Cl)C1C(=O)OC(C#N)c1cccc(Oc2ccccc2)c1 (stereo not given)
active: [1] 14.9 µM | [2] 5.01 µM
inactive: [11] | [3] | [14] | [4] | [13] | [5]

CC(C)(C)C(=O)C(Oc1ccc(Cl)cc1)n1cncn1 (stereo not given)
inactive: [8] | [11] | [3] | [14] | [4] | [13] | [5]
active: [1] 44 µM | [2] 2.37 µM | [9] 19.6 µM

COc1ccc(-c2ccccc2)cc1NNC(=O)OC(C)C
inactive: [4] | [5] | [10]
active: [1] 0.149 µM | [2] 0.0966 µM

CCCCOCN(C(=O)CCl)c1c(CC)cccc1CC
active: [1] 6.37 µM | [2] 1.65 µM | [10] 21.8 µM
inactive: [9] | [4]

O=C(Nc1ccccc1-c1ccc(Cl)cc1)c1cccnc1Cl
inactive: [1] | [2] | [4] | [5]

COP(=S)(OC)Oc1ccc([N+](=O)[O-])c(C)c1
inactive: [2] | [3] | [4] | [15] | [13] | [5]
active: [1] 25 µM | [11] 14.8 µM | [9] 5.29 µM

Cc1c(COC(=O)[C@@H]2[C@H](/C=C(\Cl)C(F)(F)F)C2(C)C)cccc1-c1ccccc1
inactive: [1] | [2] | [14] | [4] | [5]

CCN(CC)C(=O)C(C)Oc1cccc2ccccc12 (stereo not given)
inactive: [4] | [13] | [5]
active: [1] 1.11 µM | [2] 0.125 µM | [9] 11.5 µM

Cc1nc(N(C)C)nc(OC(=O)N(C)C)c1C
active: [1] 12.1 µM | [2] 19 µM
inactive: [4] | [13] | [5]

O=C1C2CC=CCC2C(=O)N1SC(Cl)(Cl)Cl (stereo not given)
inactive: [2] | [11] | [4] | [13] | [5]

CCOC(=O)C(C)OC(=O)c1cc(Oc2ccc(C(F)(F)F)cc2Cl)ccc1[N+](=O)[O-] (stereo not given)
inactive: [3] | [4] | [5]
active: [1] 8.41 µM | [2] 6.45 µM

CCCCC(O)(Cn1cncn1)c1ccc(Cl)cc1Cl (stereo not given)
inactive: [1] | [7] | [18] | [3] | [4] | [15] | [5]
active: [16] 18 µM | [6] 13.4 µM | [17] 1.89 µM | [11] 7.24 µM | [9] 25 µM | [10] 72.5 µM

CCNP(=S)(OC)O/C(C)=C/C(=O)OC(C)C (stereo not given)
active: [1] 17.5 µM | [2] 11.8 µM | [8] 16.1 µM
inactive: [4]

Cn1c(-c2ccccc2)cc(-c2ccccc2)[n+]1C
active: [7] 33.3 µM
inactive: [8] | [4] | [5]

CCN(CC)c1nc(C)cc(OP(=S)(OC)OC)n1
active: [1] 14 µM | [2] 0.467 µM | [11] 18.5 µM | [5] 19.9 µM
inactive: [14] | [4] | [13]

N#Cc1c[nH]cc1-c1cccc2c1OC(F)(F)O2
active: [4] 31 µM
inactive: [1] | [2] | [11] | [3] | [13]
